# KB-V1 cytotox: KB-V1 MDR subline cytotoxicity | Potency, µM (series often up to 46.1 µM), most hits filed as cytotoxic | KB-V1 MDR cells viability, CellTiter-Glo, 72 h | 3.4% of 400,000 active | AID 1347076; note: potency is the fitted concentration of half-maximal effect; % is set by controls: 0 for no effect and ±100 for the full control effect; nearly all actives have a fitted effect of over 60% in size
#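 KB-V1 MDR subline cells in DMEM (phenol-red free, 10% FBS) exposed to compounds in qHTS concentration series for 72 h at 37 degrees C. Viability read by CellTiter-Glo luminescence; concentration-effect curves fitted after normalization and correction.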
# MCF10A rereplic: DNA re-replication induction in MCF 10a cells; MCF 10A DNA re-replication, Hoechst nuclear intensity, 48 h; Potency, µM (top dose mostly 46.1 µM), inactives show top-dose activity, positive = re-replication, actives largely listed as activators; 2.9% of 350,000 active; note: potency is the fitted concentration of half-maximal effect; % of control where 0% means no effect; nearly all actives have a fitted effect of over 50% in size
# IL-1B inflam inh: inhibitors of inflammasome signaling (IL-1 beta secretion); 4.7% of 360,000 active; THP-1 LPS/ATP IL-1B secretion, AlphaLISA, 16 h; stronger effect = lower value; activity change, % at 57.5 µM; in the data active = activity change below about -50%; inconclusive = mostly about -30% to -49%; note: % is set by controls: 0 for no effect and ±100 for the full control effect
#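 THP-1 cells pretreated 1 hr with compounds (up to 57.5 uM final), then stimulated with LPS (250 ng/mL final) plus ATP (1.25 mM final); secreted IL-1B measured by AlphaLISA after 16 hr, decreased signal indicating inhibition.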
# SW480 rereplic: DNA re-replication induction in SW480 cells; Potency, µM (doses to about 46.1 µM), without a hit: top-dose re-replication activation, most hits filed as activators; 1.8% of 340,000 active; SW480 DNA re-replication, Hoechst DNA content imaging, 48 h; note: potency is the fitted concentration of half-maximal effect; % of control where 0% means no effect; nearly all actives have a fitted effect of over 55% in size
#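 SW480 cells exposed to compounds for 48 hr at 37 C, 5% CO2, then Hoechst-stained 40 min. Nuclear DNA content imaged by fluorescence scanning (405 nm excitation, 500-530 nm emission); re-replication scored as increased high-intensity nuclei.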
# KB-3-1 tox: KB-3-1 parental cell cytotoxicity. KB-3-1 viability, CellTiter-Glo ATP luminescence, 72 h. Potency, µM (highest dose often 46.1 µM), actives largely listed as cytotoxic. 1.4% of 400,000 active. AID 1347075; note: potency is the fitted concentration of half-maximal effect; % is set by controls: 0 for no effect and ±100 for the full control effect; nearly all actives have a fitted effect of over 60% in size
#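 72 h, 37 °C compound treatment of KB-3-1 parental cells; CellTiter-Glo added, 10 min, luminescence read. Data corrected against DMSO-only plates and normalized before curve fitting.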
# The depositor's hits bear a star; i = inactive; ? = inconclusive; nt = no result given; [ ] = another dose, or the depositor's remark. In the library only some 9.9% were active in any assay of this set; here they are far more common. Unless noted, calls come from the whole dose curve; as a rule, active = well fitted curve in the direction sought with a large enough effect; inconclusive = small, poorly fitted or top-dose-only effect, or another doubt; inactive = no such curve, though single readings can be large; an effect the other way counts as inactive or inconclusive.
SMILES,KB-V1 cytotox,MCF10A rereplic,IL-1B inflam inh,SW480 rereplic,KB-3-1 tox
Cc1cc(C)c2cc(CN(CCO)Cc3nnnn3Cc3ccccc3)c(=O)[nH]c2c1,i,4%,-4,-4%,i
Cc1occc1-c1nnc(SCC(=O)Nc2nc(-c3ccccc3)cs2)o1,i,18µM*,26,?,i
CCN1CCCC1Cn1cnc2c([nH]c3ccc(C)cc32)c1=O (stereo not given),i,23%,-58*,-14%,i
Cc1cccc(C)c1NC(=O)C(=O)NCC(c1ccc2c(c1)OCO2)N1CCN(C)CC1 (stereo not given),i,nt,nt,nt,i
O=C1/C(=C\c2ccccc2)CCc2c1[nH]c1ccccc21,?,?,?,3.3µM*,1.3µM*
C=CCN1C(=O)C(CC(=O)Nc2ccc(OCCC)cc2)N(CCCN2CCN(Cc3ccccc3)CC2)C1=S (stereo not given),?,?,-67*,8%,i
Cc1cc(N)n2ncc(-c3ccccc3)c2n1,i,18%,-14,1%,i
Cc1cccc(C)c1N=Nc1c(C)cc(O)cc1C,?,?,-89*,?,?
COc1ccc(NS(=O)(=O)c2ccc(Cl)c(NC(=O)c3cccnc3Cl)c2)cc1,21µM*,12%,14,14%,i
O=C(NCCc1ccco1)C(=O)NCC1OCCCN1S(=O)(=O)c1ccccc1 (stereo not given),i,11%,-1,15%,i
COc1ccc(C2c3cc(OC)c(OC)cc3CC3C(=O)OCC32)cc1OC (stereo not given),?,-21%,59,-17%,i
CCOc1cc(C(=O)NCCc2csc3nc(-c4ccccc4F)nn23)cc(OCC)c1OCC,i,nt,nt,nt,i
Fc1ccc(-c2noc3ncnc(NC4CCCCC4)c23)cc1,i,nt,nt,nt,i
CC(C)(C)NCC(O)CON=C1c2ccccc2-c2ccccc21 (stereo not given),?,?,-98*,?,?
O=C(O)CCC1(c2ccccc2)NC(=O)NC1=O (stereo not given),i,-5%,-10,-43%,i
COc1ccccc1N1CCN(C(=O)CCNC(=O)Cn2ccc3ccccc3c2=O)CC1,i,8%,-1,-2%,i
CCN(CC)c1ccc(/C=C/c2cc(Cl)nc3ccccc23)cc1,i,nt,nt,nt,i
Cn1c(CCN2CCN(c3ccccn3)CC2)nc2cc(NS(=O)(=O)c3ccc(Cl)cc3)ccc21,i,?,-76*,?,?
Cn1c(=O)oc2cc(S(=O)(=O)N3CCCC(C(=O)NC4CCCc5ccccc54)C3)ccc21 (stereo not given),?,1%,12,-2%,5.8µM*
O=S(=O)(Nc1ncnc2scc(-c3ccc(F)cc3)c12)c1cc(F)ccc1F,18µM*,?,72,?,?
O=S(=O)(NNc1ncc(C(F)(F)F)cc1Cl)c1ccccc1,i,-2%,?,-6%,i
O=C1CCC/C(=N\NC(=O)c2ccc(COc3ccccc3-c3ccccc3)cc2)C1,i,9.2µM*,-15,100%,i
CCOC(=O)c1c(C)c(-c2ccccc2)n(CC(=O)Nc2cc(C)ccc2OC)c1C,i,nt,nt,nt,i
CCCCCOc1ccc(Br)cc1CSC(=N)N,9.2µM*,?,-97*,?,12µM*
O=C(Nc1ccc2c(c1)Cc1ccccc1-2)c1ccncc1,i,?,-12,-3%,i
SMILES,KB-V1 cytotox,MCF10A rereplic,IL-1B inflam inh,SW480 rereplic,KB-3-1 tox
Cc1ccc(OCCN2CCN(c3nc(NCc4ccco4)c4ccccc4n3)CC2)cc1,16µM*,15µM*,-60*,?,?
CSc1nc(Cl)c(C#N)c(-c2ccc(C)cc2)n1,i,3%,8,-7%,i
O=P(CCCO)(Cc1ccccc1)Cc1ccccc1,?,-35%,1,-22%,i
CNC(=O)/C(C#N)=C/c1c(N2CCN(c3cccc(Cl)c3)CC2)nc2c(C)cccn2c1=O,i,2.9µM*,-66*,0%,i
CN(C)S(=O)(=O)Oc1ccsc1C(=O)Nc1cccc(Cl)c1Cl,21µM*,13%,-26,-2%,?
COc1ccc(-c2noc(CC(=O)N(C)c3cccc(C)c3)n2)cc1,i,nt,nt,nt,i
N=c1n(Cc2ccccc2)c2ccccc2n1CC(O)c1ccco1 (stereo not given),i,?,-22,-2%,?
Cc1ccc(N(Cc2ccc(C(=O)NCCSc3ccccn3)cc2)S(C)(=O)=O)cc1C,21µM*,3%,0,1%,i
Cc1nc(-c2ccccc2)sc1CCNS(=O)(=O)c1ccc(Br)cc1,21µM*,nt,nt,nt,?
CCSc1nnc(-c2ccc(S(=O)(=O)NCc3cccs3)cc2)o1,21µM*,?,0,-8%,i
Cc1cccc(NC(=O)c2ccc(Cn3nc(N4CCN(c5ccccc5)CC4)ccc3=O)o2)c1C,?,nt,nt,nt,i
Cc1nc2cc(C(=O)OCC(=O)NC34CC5CC(CC(C5)C3)C4)ccc2n1-c1ccccc1,i,5%,-66*,-3%,i
COc1cccc(NC(=O)Nc2ccc3nc(C)c(C)nc3c2)c1,i,8%,-17,-8%[1.84 µM],i
Cc1c(/C=N/O)sc2ccccc12,21µM*,-1%,?,-4%,?
CCC(Oc1ccccc1)C(=O)Nc1ccc(C)c(S(=O)(=O)N2CCOCC2)c1 (stereo not given),i,8%,22,8%,i
C=CCOc1c(Br)cc(CNCCCN2CCOCC2)cc1OC,i,4%,4,1%,i
Cn1c(=O)cc(SCC(=O)NCc2ccc(F)cc2)c2ccccc21,i,15µM*,-17,15%,?
CCOC(=O)c1c(/N=C/N(C)C)sc(/C=N/Nc2ccccc2)c1-c1ccccc1Cl,i,15µM*,0,18µM*,i
CC1CCC(=C(C#N)C(=O)Nc2cccc(Cl)c2)CC1 (stereo not given),i,?,-87*,-18%,i
CC(C)C(=O)OCc1cc(=O)n2nc(C3CCCCC3)sc2n1,i,nt,nt,nt,i
Cc1cc(C)n(-c2nc3ccccc3nc2Nc2ccc3c(c2)OCO3)n1,i,16µM*,-27,6%,i
COc1ccc(C2=Cc3ccccc3C(CC(=O)C3CC3)N2c2ccc(-c3cc(OC)c(OC)c(OC)c3)cc2)cc1 (stereo not given),i,nt,16,nt,i
